From PubChem
Compounds with a hit are over-represented: about 2.4% of the library has one in this group of screens.
D2 PAM-1 – positively modulates the human D2 dopamine receptor allosterically. P14416. HEK293 T-REx D2, calcium flux, EC20 dopamine potentiation. potentiation, % at 10 µM. hit rate 0.34% among 340,000;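 active = potentiation over 3 SD above the plate norm, cut at about 30% in these data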
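Using a no-wash calcium dye in inducible, force-coupled HEK293 Trex cells expressing D2, we tracked fluorescence each second for 180 s after compound, then for 180 s after EC20 dopamine to detect augmented signalling.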
D2 PAM-2 – potentiates the human D2 dopamine receptor allosterically; P14416; DiscoveRx D2 beta-arrestin cells, luminescence, 90 min; 100% = 57 uM dopamine signal; potentiation, % (no concentration beside the values); hit rate 0.23% among 360,000; AID 624464; in the data active = potentiation above about 50%; inconclusive = mostly about 30% to 49%
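PathHunter D2 cells, attached overnight at 37 deg C, received compound in DMSO plus dopamine at EC20 (50 nM final) for 90 min at 37 deg C. Beta-arrestin recruitment was read as luminescence after 1 h with detection reagent at ambient temperature.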
D2 antagonist – antagonizes the human D2 dopamine receptor | HEK293 TREx D2 cells, calcium flux, dopamine EC80 | inhibition, % at 10 µM | hit rate 2% among 340,000; in the data active = inhibition above about 30%; inactive = below that, where a call was filed
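Dopamine at EC80 is the agonist stimulus; test compounds precede it by 180 s. Calcium flux read kinetically in a force-coupled, inducible HEK293 T-REx D2 cell line.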
D2 ag-1 – agonists of human D2 dopamine receptor; hit rate 0.53% among 340,000; HEK293 T-REx D2 cells, calcium flux agonist mode; activation, % at 2 µM; P14416;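 active = activation over 3 SD above normal in the single-dose calcium agonist read, cut at about 30% in these data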
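HEK293 Trex D2 cells, tetracycline-induced, o/n 30 C 5% CO2; no-wash Ca dye, RT 30–90 min; 10-cycle baseline, 23 nl cpd added, kinetic Ca read 180 s; agonist hits = positive Ca response.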
D2 ag-2 – human D2 receptor agonism in beta-arrestin assay. hit rate 0.084% among 360,000. P14416. activation, % (no concentration beside the values). DiscoveRx PathHunter D2 beta-arrestin, luminescence, 90 min; 100% = 57 uM dopamine signal. AID 624465; in the data active = activation above about 40%; inconclusive = between about 15% and that limit
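Agonist mode: compounds alone added to overnight-plated D2 PathHunter cells for 90 min at 37 C, with 57 uM final dopamine (EC100) defining full response. Beta-arrestin recruitment detected by chemiluminescent reagent, read after 1 h at ambient temperature.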
D3 arrestin ag – activates human D3 dopamine receptor beta-arrestin recruitment. shares compounds with D2 ag-1. DiscoveRx D3 beta-arrestin cells, luminescence, 90 min. Potency, µM (titrated, usually from 76.9 µM), most hits filed as activators. hit rate 4% among 2,300. AID 720506; note: nearly all actives have a fitted effect of over 70% in size
Target sequence (P35462 whole entry, looked up): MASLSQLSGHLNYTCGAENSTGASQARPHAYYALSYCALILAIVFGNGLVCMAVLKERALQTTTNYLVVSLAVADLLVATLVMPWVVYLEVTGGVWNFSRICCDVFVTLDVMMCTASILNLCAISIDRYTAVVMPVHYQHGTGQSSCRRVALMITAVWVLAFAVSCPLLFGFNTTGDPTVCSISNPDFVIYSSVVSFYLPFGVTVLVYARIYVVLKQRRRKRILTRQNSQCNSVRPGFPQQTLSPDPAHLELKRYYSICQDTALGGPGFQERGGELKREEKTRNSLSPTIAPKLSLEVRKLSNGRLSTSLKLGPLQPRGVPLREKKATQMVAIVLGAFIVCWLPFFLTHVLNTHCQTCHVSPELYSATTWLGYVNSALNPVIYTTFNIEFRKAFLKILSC
D2 ag-3 – counter-screen for D3 agonists: human D2 dopamine receptor agonism. shares compounds with D2 ag-1. DiscoveRx PathHunter D2 beta-arrestin, luminescence, 90 min; response scale: percent relative to full dopamine signal. Potency, µM (highest dose often 76.9 µM), usual class: activators. hit rate 5.9% among 2,300. AID 720507; note: nearly all actives have a fitted effect of over 70% in size
A number is an active result; - = inactive; ? = inconclusive; . = no result shown. Unless noted, calls come from the whole dose curve; as a rule, active = well fitted activation curve with a large enough effect; inconclusive = small, poorly fitted or top-dose-only effect; inactive = flat fitted curve, though single readings scatter.

SMILES	D2 PAM-1	D2 PAM-2	D2 antagonist	D2 ag-1	D2 ag-2	D3 arrestin ag	D2 ag-3
Cn1c(Cc2ccccc2)nnc1SCC(=O)NC1CC1	-	-	-	-	-	.	.
CCC(=O)N1CCc2cc(S(=O)(=O)CCC(=O)NC3CCCCC3)ccc21	-	-	-	-	-	.	.
Cc1ccc(N/C(N)=N/c2nc(C)cc(C)n2)cc1	-	-	31	80	-	-	-
CCc1noc2nc(C)n(CC(=O)O)c(=O)c12	-	.	.	-	.	.	.
COc1ccc(OC2C(=O)N(c3ccc(C)c(C)c3)C2c2ccc(OC)c(OC)c2)cc1 (configuration not stated)	-	-	-	54	-	-	-
COc1cccc(N2CCN(c3ccc4nnc(CCC(=O)N5CCC(C)CC5)n4n3)CC2)c1	-	-	-	-	-	.	.
CCCCCCCC/C=C\CCCCCCCC(=O)NCCc1ccc(O)c(O)c1	-	?	57	39	100	4µM	16µM
COc1ccccc1CNc1nc2c(S(=O)(=O)c3ccc(C)c(C)c3)nnn2c2ccc(Cl)cc12	-	.	.	.	.	.	.
O=C(O)CCC(=O)OCCCc1cc2ccccc2c(=O)o1	.	-	.	.	-	.	.
COc1ccc(OC)c(NC(=O)C2CCCN(S(=O)(=O)c3c(C)noc3C)C2)c1 (configuration not stated)	-	-	43.7	-	-	-	-
O=C(c1ccc(Cl)c(S(=O)(=O)N2CCCCC2)c1)N1CCCC(C(F)(F)F)C1 (configuration not stated)	-	-	-	-	-	-	-
Cc1ccc(C(C)C)c(OCCn2cc(C(=O)c3ccco3)c3ccccc32)c1	-	.	.	.	.	.	.
COc1cc(/C=N/NC(=O)C(C)Nc2n[nH]c(=O)[nH]c2=O)ccc1O (configuration not stated)	.	-	.	.	-	.	.
CCCSc1nc2c([nH]c3ccccc32)c(=O)n1C	-	.	.	-	.	.	.
CCCCCCc1cc2cc(S(=O)(=O)c3ccc(F)c(Cl)c3)c(=O)oc2cc1O	-	-	-	34	-	28µM	?
O=C(CCN1CCN(c2ccccc2)CC1)N/N=C/c1ccccc1O	-	-	91.3	79.2	-	-	?
C[C@@H]1O[C@@H](O[C@H]2[C@H](O)[C@@H](O)[C@H](Oc3c(-c4ccc(O)c(O)c4)oc4cc(O)cc(O)c4c3=O)O[C@@H]2CO)[C@H](O)[C@H](O)[C@H]1O	-	-	-	-	-	-	-
O=C(COc1ccccc1F)Nc1nnc(SCc2cc(=O)n3ccccc3n2)s1	-	.	.	-	.	.	.
O=C(NCCCN1CCN(c2cccc(Cl)c2)CC1)c1cccc(N2CCCC2=O)c1	-	-	-	48.0	-	-	-
CCOC(=O)N1CCN(C(=O)CN(c2cccc(Cl)c2C)S(=O)(=O)c2ccc(C)cc2)CC1	-	.	.	-	.	.	.
N#C/C(=N\Nc1ccccc1)C(N)=S	-	-	-	-	-	-	-
C=CCn1c(-c2ccc(OC)cc2)csc1=Nc1c(C)n(C)n(-c2ccccc2)c1=O	-	-	53.6	66.7	?	-	?
CCOC(=O)c1ccc(NC(=O)C(C)N(c2ccc(OCC)cc2)S(C)(=O)=O)cc1 (configuration not stated)	-	.	.	-	.	.	.
CCN(CC)S(=O)(=O)c1cccc(C(=O)NCCCn2ccnc2)c1	-	-	-	-	-	.	.
N#CC1(NC(=O)CN2CCc3ccccc3C2)CCCC1	-	-	-	-	-	-	-
SMILES	D2 PAM-1	D2 PAM-2	D2 antagonist	D2 ag-1	D2 ag-2	D3 arrestin ag	D2 ag-3
COc1ccc(-c2[nH]ncc2CN2CCN(c3ccccn3)CC2)c(OC)c1	-	-	57	69	-	-	-
C[C@@H]1CN([C@H](C)CO)C(=O)CCCn2nncc2CO[C@@H]1CN(C)C(=O)C1CCCCC1	.	-	.	.	-	.	.
Cc1cccc(N2C(=O)C3C4CC(=O)C(c5ccccc54)C3C2=O)c1C (configuration not stated)	-	-	-	-	-	.	.
COCCN(C(=O)C1CCN(C(=O)c2ccccc2C)CC1)c1c(N)n(CC(C)C)c(=O)[nH]c1=O	-	-	-	-	-	-	-
CCCN(CCC)CCCNS(=O)(=O)c1cc(Br)cc2c1N(C(C)=O)CC2	-	-	-	59	-	-	-
Cc1ccc(S(=O)(=O)N(C)c2ccc(OCC(=O)Nc3nnc(C4CC4)s3)cc2)cc1	-	-	-	-	-	.	.
CCOC(=O)c1cccc(NC(=O)C2CCN(c3nnc(C)c4c(C)n(-c5ccccc5)nc34)CC2)c1	-	.	.	-	.	.	.
CCCN(CCC)CCNC(=O)CN1C(=O)COc2ccc(S(=O)(=O)N3CCOCC3)cc21	-	-	-	37.5	-	-	-
FC(F)(F)c1ccc(Cl)c(NC2=NCCCCC2)c1	-	-	-	53.1	-	-	-
COc1ccc(COC(=O)NC2CCN(S(=O)(=O)c3ccc(OC)cc3)CC2)cc1	-	-	-	-	-	.	.
Cc1ccc(NC(=O)c2nc[nH]c2C(=O)NCCCCCNC(=O)OC(C)(C)C)cc1	-	-	-	-	-	-	-
Cc1ccc(CNC(=O)c2cccc3c2C(=O)c2ccc(N4CCOCC4)cc2S3(=O)=O)cc1	-	-	-	-	-	-	-
CCc1ccccc1NC(=O)CN(C)C(=O)COC(=O)c1ccco1	.	-	.	.	-	.	.
CC(C(=O)Nc1ccc(N2CCOCC2)cc1)N1C(=O)c2ccccc2C1=O (configuration not stated)	-	-	-	-	-	.	.
Cn1c(=O)c2c(ncn2CC(=O)N2CCCc3ccccc32)n(C)c1=O	-	-	-	-	-	.	.
Oc1ccc(Br)cc1C=Nc1ccc2c3c(cccc13)CC2	-	-	-	-	-	-	-
CCC(Nc1ccc(-c2nc(-c3ccccn3)no2)cc1[N+](=O)[O-])c1ccccc1 (configuration not stated)	-	.	.	-	.	.	.
COc1ccc(C2c3c(-c4ccccc4)n[nH]c3C(=O)N2c2ccc(C(=O)O)cc2)cc1 (configuration not stated)	-	-	39.0	-	-	-	-
Cc1nc2c(-c3ccccc3)c(C)[nH]n2c(=O)c1Cc1ccc(Br)cc1	-	.	.	-	.	.	.
O=C(NC1(Cc2ccccc2)CCN(CCc2cccs2)C1=O)c1ccccc1 (configuration not stated)	-	-	-	-	-	-	-
CC1(C)CCc2cc(CN3CCN(c4ccccn4)CC3)ccc2O1	-	-	85	77	-	-	?
